Records with an inconclusive call do not appear. Calls of active or inactive are those of the source. The call rests on the fitted dose curve; in most records, active means well fitted curve in the direction sought with a large enough effect; inconclusive means small, poorly fitted or top-dose-only effect, or another doubt; inactive means no such curve, though single readings can be large; an effect the other way counts as inactive or inconclusive.

From PubChem BioAssay (NCATS) come the findings set out here.

Sequence of Cytochrome P450 3A4 (Homo sapiens) (P08684 whole entry, looked up): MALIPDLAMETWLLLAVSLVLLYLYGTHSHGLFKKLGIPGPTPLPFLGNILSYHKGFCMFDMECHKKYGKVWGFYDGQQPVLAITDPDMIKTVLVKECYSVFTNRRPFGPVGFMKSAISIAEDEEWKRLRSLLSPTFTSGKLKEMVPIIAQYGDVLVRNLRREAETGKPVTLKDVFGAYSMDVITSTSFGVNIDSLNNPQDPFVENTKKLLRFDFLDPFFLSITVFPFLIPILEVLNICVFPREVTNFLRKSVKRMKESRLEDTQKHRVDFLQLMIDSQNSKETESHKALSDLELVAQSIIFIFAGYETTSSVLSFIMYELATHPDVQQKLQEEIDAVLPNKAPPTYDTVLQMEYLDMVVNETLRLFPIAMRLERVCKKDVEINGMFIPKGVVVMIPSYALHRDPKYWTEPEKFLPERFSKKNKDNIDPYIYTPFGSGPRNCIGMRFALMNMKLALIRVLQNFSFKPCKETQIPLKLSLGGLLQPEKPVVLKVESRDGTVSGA
Sequence of Dual specificity protein kinase CLK4 (Homo sapiens) (Q9HAZ1 whole entry, looked up): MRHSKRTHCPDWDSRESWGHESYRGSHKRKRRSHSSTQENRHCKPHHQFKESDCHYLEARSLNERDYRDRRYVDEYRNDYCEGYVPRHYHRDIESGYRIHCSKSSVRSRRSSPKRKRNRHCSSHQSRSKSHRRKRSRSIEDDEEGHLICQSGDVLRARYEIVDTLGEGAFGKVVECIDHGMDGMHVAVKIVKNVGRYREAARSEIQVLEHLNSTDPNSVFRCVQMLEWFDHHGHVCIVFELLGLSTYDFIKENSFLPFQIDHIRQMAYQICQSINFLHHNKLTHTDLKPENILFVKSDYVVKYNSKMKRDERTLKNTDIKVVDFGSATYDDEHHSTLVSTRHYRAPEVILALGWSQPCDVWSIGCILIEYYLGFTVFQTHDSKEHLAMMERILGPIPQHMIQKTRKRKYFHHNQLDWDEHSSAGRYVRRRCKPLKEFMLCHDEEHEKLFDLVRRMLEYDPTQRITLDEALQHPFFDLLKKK
Sequence of Cytochrome P450 2D6 (Homo sapiens) (P10635 whole entry, looked up): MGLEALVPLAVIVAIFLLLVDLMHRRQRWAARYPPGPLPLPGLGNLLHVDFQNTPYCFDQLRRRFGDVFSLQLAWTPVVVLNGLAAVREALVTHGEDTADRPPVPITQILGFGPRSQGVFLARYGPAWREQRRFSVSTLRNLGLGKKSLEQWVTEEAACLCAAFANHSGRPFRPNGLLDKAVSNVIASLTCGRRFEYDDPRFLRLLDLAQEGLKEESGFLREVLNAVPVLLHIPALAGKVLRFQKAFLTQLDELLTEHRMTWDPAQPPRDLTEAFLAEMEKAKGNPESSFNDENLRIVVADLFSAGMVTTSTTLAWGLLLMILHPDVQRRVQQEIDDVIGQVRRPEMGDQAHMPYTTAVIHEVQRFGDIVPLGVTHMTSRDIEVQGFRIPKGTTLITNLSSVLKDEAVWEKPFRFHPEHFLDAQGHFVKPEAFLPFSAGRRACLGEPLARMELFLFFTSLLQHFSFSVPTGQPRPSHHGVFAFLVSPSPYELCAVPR
Sequence of Cytochrome P450 2C19 (Homo sapiens) (P33261 whole entry, looked up): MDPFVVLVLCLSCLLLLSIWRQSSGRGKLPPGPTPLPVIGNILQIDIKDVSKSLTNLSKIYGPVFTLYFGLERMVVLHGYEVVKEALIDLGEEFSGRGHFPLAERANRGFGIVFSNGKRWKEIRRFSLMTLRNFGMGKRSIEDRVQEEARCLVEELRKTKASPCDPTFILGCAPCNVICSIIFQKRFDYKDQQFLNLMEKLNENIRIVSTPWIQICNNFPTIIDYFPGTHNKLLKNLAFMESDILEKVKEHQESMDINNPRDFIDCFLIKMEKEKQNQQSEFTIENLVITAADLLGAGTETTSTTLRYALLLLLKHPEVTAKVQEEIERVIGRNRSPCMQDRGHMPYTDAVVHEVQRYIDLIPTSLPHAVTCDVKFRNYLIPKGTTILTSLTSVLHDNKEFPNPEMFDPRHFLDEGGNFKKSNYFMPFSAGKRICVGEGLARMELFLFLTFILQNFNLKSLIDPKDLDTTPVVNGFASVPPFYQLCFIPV

The target in one experiment is Cytochrome P450 3A4 (Homo sapiens) (UniProt P08684). The experiment in a line: qHTS Assay for Activators of Cytochrome P450 3A4 (AID 885). Further: nearly all actives have a fitted effect of over 65% in size. The note with it: recombinant CYP3A4, Luciferin-PPXE luminescence, 60 min; series mostly up to 57.1 µM; activity change, positive = activation: at the top concentration. The method, boiled down:
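Quantitative HTS format: compounds preincubated with 20nM human CYP3A4 and Luciferin-PPXE substrate at KM, reaction started by NADPH regeneration, stopped after 60 min, luciferase luminescence read 20 min later.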
Turning to `Cc1noc(C)c1-c1nccc(NCc2ccccc2)n1`, the “activity change, positive = activation” value was -92.2% (inactive).
The same measure, in the same setting: next, `c1ccc(CNc2cc(-c3ccoc3)ncn2)cc1`: -40.5% (inactive).
As to `CN(Cc1ccco1)c1cc(-c2cccnc2)ncn1`, the “activity change, positive = activation” value is -72.5% (inactive).
As to `c1cncc(CNc2cc(-c3ccoc3)ncn2)c1`, the “activity change, positive = activation” value was -53.1% (inactive).
The same measure, in the same setting: next, `CC(=O)NCCNc1nc(-c2c(C)noc2C)nc2ccccc12`: -73.1% (inactive); `CC(=O)NCCNc1ccnc(-c2ccccc2C)n1`: -36.5% (inactive).
The same measure, in the same setting: next, `Cc1cnc(CNc2ccnc(-c3cccc(NS(C)(=O)=O)c3)n2)cn1`: -67.9% (inactive); `CS(=O)(=O)Nc1cccc(-c2cc(NCc3ccccc3)ncn2)c1`: -84.3% (inactive); `c1ccc(CNc2nc(-c3ccoc3)nc3ccccc23)cc1`: -106% (inactive).
Still for that read-out and setting: next, `COc1ccc(CNc2ccnc(-c3cccnc3)n2)c(OC)c1`: -83.3% (inactive).
With `COCCn1c(=O)c(-c2cccc(F)c2)nc2cncnc21`, the “activity change, positive = activation” value is -36.6% (inactive).
Same read-out and setting: next, `CN(Cc1ccco1)c1ccnc(-c2cccnc2)n1`: -64.9% (inactive); `CS(=O)(=O)Nc1cccc(-c2cncnc2Nc2ccccc2)c1`: -102% (inactive); `COc1ccc(CNc2ncncc2-c2ccc(N(C)C)cc2)c(OC)c1`: -68.1% (inactive).
The same measure, in the same setting: next, `COc1cccc(Cn2c(=O)c(-c3cccc(C#N)c3)nc3cnc(OC)nc32)c1`: -77.6% (inactive); `O=c1c(-c2cccs2)nc2cncnc2n1-c1ccccc1`: -54% (inactive).
Consider `Cn1cc(-c2nc3cncnc3n(C3CC3)c2=O)c2ccccc21`, for which the “activity change, positive = activation” value was -30.7% (inactive).
As to `Clc1ccccc1-c1nccc(NCCN2CCOCC2)n1`, the “activity change, positive = activation” value was -82.7% (inactive).
On to `COc1cccc(-c2cncnc2NCc2cnc(C)cn2)c1`, for which the “activity change, positive = activation” value is -88.5% (inactive).
Take `c1ccc(Nc2ncncc2-c2ccoc2)cc1`: the “activity change, positive = activation” value was -107% (inactive).
Same read-out and setting: next, `CN(C)C(=O)c1ccc(-c2nccc(-n3ccnc3)n2)cc1`: -58.1% (inactive); `COc1cccc(-c2cncnc2NCc2cccs2)c1`: -62.8% (inactive); `COc1ccc2[nH]cc(CCNc3ncncc3-c3cccnc3)c2c1`: -97% (inactive).
For `COc1ccccc1-c1cc(Nc2ccn[nH]2)ncn1`, the “activity change, positive = activation” value is -88.2% (inactive).
Still for that read-out and setting: next, `COc1ccccc1-c1cncnc1NCc1cccs1`: -102% (inactive).
On the same count and under the same terms, next, `N#Cc1ccccc1-c1ccc2ncnc(NCCN3CCOCC3)c2c1`: -77.1% (inactive); `CN(Cc1ccco1)c1ncncc1-c1cccnc1`: -88.1% (inactive).
For `COc1ccc2[nH]cc(CCNc3ccnc(-c4ccc5c(c4)OCO5)n3)c2c1`, the “activity change, positive = activation” value was -91.7% (inactive).
Still for that read-out and setting: next, `Cc1ccccc1-c1cc(NCc2cccnc2)ncn1`: -83.9% (inactive).
Still for that read-out and setting: next, `COCCNc1nc(-c2c(C)noc2C)nc2ccccc12`: -51.8% (inactive); `COc1ccccc1-c1nc(N(C)Cc2ccco2)c2ccccc2n1`: -82.1% (inactive).
Regarding `COc1ccccc1-c1cncnc1NCc1ccccc1`, the “activity change, positive = activation” value is -115% (inactive).
Still for that read-out and setting: next, `COc1ccccc1-c1nc(NCCN2CCOCC2)c2ccccc2n1`: -57% (inactive); `c1csc(CNc2nc(-c3ccoc3)nc3ccccc23)c1`: -98.2% (inactive); `CN(C)C(=O)c1ccc(-c2ccc3ncnc(N4CCOCC4)c3c2)cc1`: -67.8% (inactive).
Regarding `CS(=O)(=O)Nc1cccc(-c2cncnc2-n2ccnc2)c1`, the “activity change, positive = activation” value was -98% (inactive).

The next experiment has as its target Cytochrome P450 2D6 (Homo sapiens) (UniProt P10635). The experiment in a line: qHTS Assay for Inhibitors and Substrates of Cytochrome P450 2D6 (AID 891). Further: potency means the concentration at half of the fitted maximal effect; nearly all actives have a fitted effect of over 60% in size. The note with it: recombinant CYP2D6, luciferin-ME EGE luminescence; series mostly up to 57.1 µM; activity change, negative = inhibition: at the top concentration. The method, boiled down: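 Human CYP2D6 (5 nM) with 30 uM Luciferin-ME EGE (at Km) in 100 mM KPO4, compound preincubated 10 min, then NADPH regeneration system for 60 min at room temperature. Luciferin read by luminescence; normalized to 1.43 uM quinidine.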
On the technique in general: qHTS replaces the single test concentration by a dilution series.
As for `CCNc1ncc2nc(-c3cccc(C#N)c3)c(=O)n(CCC#N)c2n1`, the Potency is 0.0316 µM (active).
As for `CN(Cc1ccco1)c1ccnc(-c2cccnc2)n1`, the Potency was 7.94 µM (active).
The same measure, in the same setting: next, `COc1ccc2[nH]cc(CCNc3ccnc(-c4ccc5c(c4)OCO5)n3)c2c1`: 7.94 µM (active).
Still for that read-out and setting: next, `c1csc(CNc2nc(-c3ccoc3)nc3ccccc23)c1`: 3.98 µM (active).

The target in a further experiment is Cytochrome P450 2C19 (Homo sapiens) (UniProt P33261). The experiment in a line: qHTS Assay for Inhibitors and Substrates of Cytochrome P450 2C19 (AID 899). Further: potency means the concentration at half of the fitted maximal effect; nearly all actives have a fitted effect of over 60% in size. To be noted: recombinant CYP2C19, luciferin-H EGE luminescence; series mostly up to 57.1 µM; activity, negative = inhibition: at the top concentration. The method, boiled down:
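5 nM human CYP2C19 with 10uM Luciferin-H EGE (at KM) in 50mM KPO4, compound preincubated 10 min at 37C, then NADPH regeneration for 60 min at 37C. Luciferin read by luminescence after detection reagent; normalized to 57uM ketoconazole as full inhibition.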
In the case of `COc1ccc(CNc2ccnc(-c3cccnc3)n2)c(OC)c1`, the Potency was 2 µM (active).
On the same count and under the same terms, next, `CN(Cc1ccco1)c1ccnc(-c2cccnc2)n1`: 6.31 µM (active).
Still for that read-out and setting: next, `COc1ccc(CNc2ncncc2-c2ccc(N(C)C)cc2)c(OC)c1`: 1.58 µM (active); `O=c1c(-c2cccs2)nc2cncnc2n1-c1ccccc1`: 6.31 µM (active).
On the same count and under the same terms, next, `Clc1ccccc1-c1nccc(NCCN2CCOCC2)n1`: 5.01 µM (active); `COc1cccc(-c2cncnc2NCc2cccs2)c1`: 0.631 µM (active); `COc1ccc2[nH]cc(CCNc3ncncc3-c3cccnc3)c2c1`: 3.16 µM (active).
For the compound `COc1ccccc1-c1cc(Nc2ccn[nH]2)ncn1`, the Potency is 6.31 µM (active).
`COc1ccccc1-c1cncnc1NCc1cccs1`: the Potency was 2 µM (active).
On the same count and under the same terms, next, `COc1ccc2[nH]cc(CCNc3ccnc(-c4ccc5c(c4)OCO5)n3)c2c1`: 0.631 µM (active); `Cc1ccccc1-c1cc(N(C)Cc2ccco2)ncn1`: 6.31 µM (active).

A further experiment addresses Dual specificity protein kinase CLK4 (Homo sapiens) (UniProt Q9HAZ1). Nature of the experiment: qHTS Assay for Inhibitors of CDC-like Kinase 4 (ADP-FP Assay) (AID 1795). Further: nearly all actives have a fitted effect of over 60% in size. Further: potency means the concentration at half of the fitted maximal effect.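 On activity change, negative = inhibition: recombinant human CLK4 phosphorylating RS repeat peptide at 1 µM ATP; on the % scale 0 is the no-effect control and ±100 the full control effect.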 The note with it: Transcreener ADP fluorescence polarization; series mostly up to 50 µM; activity change, negative = inhibition: at the top concentration. The method, boiled down: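 FP readout: Orange Transcreener ADP2 tracer (4 nM) plus ADP antibody, read after 30 min at room temperature. Kinase step: 6.25 nM Clk4, 100 uM RS peptide, 1 uM ATP, pH 7.5, 1 h.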
Regarding `Cc1noc(C)c1-c1nccc(NCc2ccccc2)n1`, the “activity change, negative = inhibition” value was -15.2% (inactive).
Still for that read-out and setting: next, `c1ccc(CNc2cc(-c3ccoc3)ncn2)cc1`: 5.9% (inactive).
As for `CN(Cc1ccco1)c1cc(-c2cccnc2)ncn1`, the “activity change, negative = inhibition” value is -12.6% (inactive).
The same measure, in the same setting: next, `c1cncc(CNc2cc(-c3ccoc3)ncn2)c1`: 7.97% (inactive).
The same measure, in the same setting: next, `CC(=O)NCCNc1nc(-c2c(C)noc2C)nc2ccccc12`: -9.49% (inactive); `CC(=O)NCCNc1ccnc(-c2ccccc2C)n1`: -18.7% (inactive); `Cc1cnc(CNc2ccnc(-c3cccc(NS(C)(=O)=O)c3)n2)cn1`: -1.99% (inactive).
On the same count and under the same terms, next, `CS(=O)(=O)Nc1cccc(-c2cc(NCc3ccccc3)ncn2)c1`: -29.3% (inactive).
Regarding `CCNc1ncc2nc(-c3cccc(C#N)c3)c(=O)n(CCC#N)c2n1`, the “activity change, negative = inhibition” value is 3.37% (inactive).
In the case of `c1ccc(CNc2nc(-c3ccoc3)nc3ccccc23)cc1`, the “activity change, negative = inhibition” value was -18.4% (inactive).
The same measure, in the same setting: next, `COc1ccc(CNc2ccnc(-c3cccnc3)n2)c(OC)c1`: -9.26% (inactive).
Still for that read-out and setting: next, `COCCn1c(=O)c(-c2cccc(F)c2)nc2cncnc21`: 10.1% (inactive); `CN(Cc1ccco1)c1ccnc(-c2cccnc2)n1`: -10.1% (inactive).
On the same count and under the same terms, next, `O=c1c(-c2cccc(Cl)c2)nc2cncnc2n1Cc1ccccc1`: -3.43% (inactive); `CS(=O)(=O)Nc1cccc(-c2cncnc2Nc2ccccc2)c1`: -25.4% (inactive); `COc1ccc(CNc2ncncc2-c2ccc(N(C)C)cc2)c(OC)c1`: -1.91% (inactive).
With `COc1cccc(Cn2c(=O)c(-c3cccc(C#N)c3)nc3cnc(OC)nc32)c1`, the “activity change, negative = inhibition” value was -9.09% (inactive).
With `O=c1c(-c2cccs2)nc2cncnc2n1-c1ccccc1`, the “activity change, negative = inhibition” value is -3.03% (inactive).
Consider `Cn1cc(-c2nc3cncnc3n(C3CC3)c2=O)c2ccccc21`, for which the “activity change, negative = inhibition” value is -6.2% (inactive).
Consider `Clc1ccccc1-c1nccc(NCCN2CCOCC2)n1`, for which the “activity change, negative = inhibition” value is -23.2% (inactive).
The same measure, in the same setting: next, `COc1cccc(-c2cncnc2NCc2cnc(C)cn2)c1`: -14.2% (inactive).
As for `c1ccc(Nc2ncncc2-c2ccoc2)cc1`, the Potency is 5.62 µM (active).
Turning to `CN(C)C(=O)c1ccc(-c2nccc(-n3ccnc3)n2)cc1`, the “activity change, negative = inhibition” value is -13.7% (inactive).
The same measure, in the same setting: next, `COc1cccc(-c2cncnc2NCc2cccs2)c1`: -23.7% (inactive); `COc1ccc2[nH]cc(CCNc3ncncc3-c3cccnc3)c2c1`: -13.9% (inactive); `COc1ccccc1-c1cc(Nc2ccn[nH]2)ncn1`: -22.9% (inactive).
Still for that read-out and setting: next, `COc1ccccc1-c1cncnc1NCc1cccs1`: -16% (inactive); `N#Cc1ccccc1-c1ccc2ncnc(NCCN3CCOCC3)c2c1`: -19.7% (inactive).
The same measure, in the same setting: next, `CN(Cc1ccco1)c1ncncc1-c1cccnc1`: -2.63% (inactive); `COc1ccc2[nH]cc(CCNc3ccnc(-c4ccc5c(c4)OCO5)n3)c2c1`: -28.7% (inactive).
`Cc1ccccc1-c1cc(NCc2cccnc2)ncn1`: the “activity change, negative = inhibition” value was -15.4% (inactive).
The same measure, in the same setting: next, `CCNc1ncc2nc(-c3cccs3)c(=O)n(-c3ccccc3)c2n1`: -1.83% (inactive); `COCCNc1nc(-c2c(C)noc2C)nc2ccccc12`: -18% (inactive); `COc1ccccc1-c1nc(N(C)Cc2ccco2)c2ccccc2n1`: 4.75% (inactive).
On the same count and under the same terms, next, `COc1ccccc1-c1cncnc1NCc1ccccc1`: -10.9% (inactive); `COc1ccccc1-c1nc(NCCN2CCOCC2)c2ccccc2n1`: -11.7% (inactive).
For the compound `c1csc(CNc2nc(-c3ccoc3)nc3ccccc23)c1`, the Potency was 11.2 µM (active).
On to `Cc1ccccc1-c1cc(N(C)Cc2ccco2)ncn1`, for which the “activity change, negative = inhibition” value is 6.05% (inactive).
Still for that read-out and setting: next, `CN(C)C(=O)c1ccc(-c2ccc3ncnc(N4CCOCC4)c3c2)cc1`: -15.4% (inactive); `CS(=O)(=O)Nc1cccc(-c2cncnc2-n2ccnc2)c1`: 1.76% (inactive).
